# Results as given in PubChem BioAssay (NCATS).
# Where “and” joins values, the source holds several entries; their conditions need not be identical. Equal values may be shown once. Inconclusive results are not listed. A call without a number means that no potency is given here. A number with no mark means an inactive call. Calls of active or inactive are those of the source. Unless noted, calls follow the shape of the dose curve; as a rule, active = well fitted curve in the direction sought with a large enough effect; inconclusive = small, poorly fitted or top-dose-only effect, or another doubt; inactive = no such curve, though single readings can be large; an effect the other way counts as inactive or inconclusive.
# What was measured:
# [1] = Primary qHTS for small molecule stabilizers of the endoplasmic reticulum resident proteome: Secreted ER Calcium Modulated Protein (SERCaMP) assay (AID 1508630)
# Method in brief: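 The SH-SY5Y reporter protocol was run at 3 concentrations up to 38.3 uM (primary) or 11 concentrations (follow-up): 16 h compound, 100 nM thapsigargin for 4 h, then extracellular luciferase luminescence.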
# [2] = A High-Content qHTS Against Drug Library for the Identification of Small Molecules that Inhibit DYT1 Early Onset Primary Dystonia-Associated Cell Pathology (AID 1645839; calls by dose curve; also: series mostly up to about 46 µM)
# Method in brief: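 Induced EGFP-delE TorsinA cells are imaged after 48 h of compound treatment. Punctate fusion-protein distribution gives the %pathology value, while nuclei counts flag toxicity. Wild-type EGFP-hTOR1A cells define the normal pattern.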
# [3] = molecular target: Cytochrome P450 2D6 (Homo sapiens) (UniProt P10635); test: Cytochrome P450 family 2 subfamily D member 6 (CYP2D6) small molecule antagonists: luciferase biochemical (cell-free) qHTS assay (AID 1645840; active = well fitted curve in the direction sought with a large enough effect in the repeat runs; an effect the other way counts as inactive or inconclusive; also: nearly all actives have a fitted effect of over 55% in size; also: potency is read from the fitted curve at half-maximal effect)
# Cytochrome P450 2D6 (Homo sapiens), sequence (P10635 whole entry, looked up): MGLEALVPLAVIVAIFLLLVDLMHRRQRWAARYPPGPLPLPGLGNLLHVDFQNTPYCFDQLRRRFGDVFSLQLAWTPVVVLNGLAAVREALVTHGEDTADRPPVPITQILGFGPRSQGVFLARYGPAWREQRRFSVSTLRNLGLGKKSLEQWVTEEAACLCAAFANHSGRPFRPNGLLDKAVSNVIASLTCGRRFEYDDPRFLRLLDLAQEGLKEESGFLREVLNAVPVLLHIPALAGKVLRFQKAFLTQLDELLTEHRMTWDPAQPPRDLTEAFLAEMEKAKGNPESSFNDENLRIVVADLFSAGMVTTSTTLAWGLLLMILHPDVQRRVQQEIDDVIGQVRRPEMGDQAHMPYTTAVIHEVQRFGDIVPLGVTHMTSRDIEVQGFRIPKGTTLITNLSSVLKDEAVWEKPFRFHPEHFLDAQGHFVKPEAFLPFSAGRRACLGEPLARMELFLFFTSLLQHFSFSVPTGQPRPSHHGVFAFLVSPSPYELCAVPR
# Method in brief: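 P450-Glo CYP2D6 system: proluciferin substrate converted by enzyme to luciferin, read by luminescence proportional to activity. Enzyme-substrate mix with compound 10 min at room temperature, then NADPH regeneration 1 h before detection reagent.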
# [4] = molecular target: Cytochrome P450 2C9 (Homo sapiens) (UniProt P11712); test: Cytochrome P450 family 2 subfamily C member 9 (CYP2C9) small molecule antagonists: luciferase biochemical (cell-free) qHTS assay (AID 1645842; active = well fitted curve in the direction sought with a large enough effect in the repeat runs; an effect the other way counts as inactive or inconclusive; also: nearly all actives have a fitted effect of over 55% in size; also: potency is read from the fitted curve at half-maximal effect)
# Cytochrome P450 2C9 (Homo sapiens), sequence (P11712 whole entry, looked up): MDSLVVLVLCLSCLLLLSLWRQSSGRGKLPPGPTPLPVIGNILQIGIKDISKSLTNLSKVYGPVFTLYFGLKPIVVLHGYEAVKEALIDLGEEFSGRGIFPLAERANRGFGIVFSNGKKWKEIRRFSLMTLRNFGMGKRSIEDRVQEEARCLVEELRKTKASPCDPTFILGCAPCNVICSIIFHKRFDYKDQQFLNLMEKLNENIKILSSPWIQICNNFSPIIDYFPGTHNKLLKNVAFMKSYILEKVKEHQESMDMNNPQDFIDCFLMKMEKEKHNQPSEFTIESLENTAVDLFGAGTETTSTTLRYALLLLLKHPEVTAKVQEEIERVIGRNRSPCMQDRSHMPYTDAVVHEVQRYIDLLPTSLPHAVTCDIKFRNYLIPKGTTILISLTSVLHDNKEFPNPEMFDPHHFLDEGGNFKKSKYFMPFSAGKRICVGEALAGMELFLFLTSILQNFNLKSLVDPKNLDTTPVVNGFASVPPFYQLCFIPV
# Method in brief: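 P450-Glo CYP2C9 system: proluciferin substrate with enzyme in mix containing 0.4% BSA, 10 min at room temperature, then NADPH regeneration solution added and incubated 1 h at 37C. Detection reagent stopped reaction; luminescence read after 20 min as RLU.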
# [5] = Primary qHTS for inhibitors of nuclear receptor binding SET domain protein 2 (NSD2) in an isogenic RCH-ACV NSD2 p.E1099K mutant (9B) (AID 1645876); also: nearly all actives have a fitted effect of over 70% in size; also: potency is read from the fitted curve at half-maximal effect
# [6] = Primary qHTS for inhibitors of nuclear receptor binding SET domain protein 2 (NSD2) in an RCH-ACV wild type WT cells (2C) (AID 1645877); also: nearly all actives have a fitted effect of over 70% in size
# [7] = molecular target: Rap guanine nucleotide exchange factor 3 (Homo sapiens) (UniProt O95398); test: Confirmatory qHTS for antagonist of cAMP-regulated guanine nucleotide exchange factor 3 (EPAC1) (AID 1645880); also: nearly all actives have a fitted effect of over 55% in size; also: potency is read from the fitted curve at half-maximal effect
# Rap guanine nucleotide exchange factor 3 (Homo sapiens), sequence (O95398 whole entry, looked up): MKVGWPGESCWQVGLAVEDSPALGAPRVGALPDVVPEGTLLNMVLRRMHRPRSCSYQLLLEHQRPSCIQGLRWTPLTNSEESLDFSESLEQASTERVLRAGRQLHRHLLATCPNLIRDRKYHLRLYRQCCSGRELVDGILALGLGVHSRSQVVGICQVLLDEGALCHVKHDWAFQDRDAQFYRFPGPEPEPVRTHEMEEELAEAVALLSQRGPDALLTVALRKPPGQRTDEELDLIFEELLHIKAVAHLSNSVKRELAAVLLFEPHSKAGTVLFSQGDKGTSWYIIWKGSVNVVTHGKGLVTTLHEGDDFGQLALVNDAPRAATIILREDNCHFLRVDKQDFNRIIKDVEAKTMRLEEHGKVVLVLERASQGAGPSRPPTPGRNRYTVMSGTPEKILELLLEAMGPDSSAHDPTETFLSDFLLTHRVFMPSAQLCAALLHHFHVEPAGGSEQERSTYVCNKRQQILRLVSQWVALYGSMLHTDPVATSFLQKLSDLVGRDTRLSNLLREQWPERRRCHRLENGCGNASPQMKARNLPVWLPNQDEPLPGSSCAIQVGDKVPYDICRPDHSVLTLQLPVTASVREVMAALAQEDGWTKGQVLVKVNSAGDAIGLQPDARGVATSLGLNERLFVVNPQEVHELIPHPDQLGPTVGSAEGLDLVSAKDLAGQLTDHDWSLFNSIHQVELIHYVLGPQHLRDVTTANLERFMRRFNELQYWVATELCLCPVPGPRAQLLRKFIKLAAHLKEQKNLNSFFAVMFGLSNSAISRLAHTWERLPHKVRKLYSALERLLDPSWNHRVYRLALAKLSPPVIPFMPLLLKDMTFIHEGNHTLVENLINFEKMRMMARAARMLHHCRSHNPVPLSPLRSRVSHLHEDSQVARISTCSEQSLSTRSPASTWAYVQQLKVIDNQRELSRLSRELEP
# Method in brief: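 Released BODIPY-GDP fluoresces less than Rap1-bound BODIPY-GDP; the signal is followed at 480/540 nm at 5-min intervals over 30 min, after 5 min at room temperature. Reactions contain 100 nM EPAC1, 250 nM RAP1B-BODIPY-GDP and 50 uM GDP; results are normalized to ATA and DMSO.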
# [8] = molecular target: Rap guanine nucleotide exchange factor 3 (Homo sapiens) (UniProt O95398); test: Confirmatory qHTS for agonist of cAMP-regulated guanine nucleotide exchange factor 3 (EPAC1) (AID 1645881);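 also: EPAC1 catalysed release of BODIPY-GDP from Rap1B seen as fluorescence loss; nearly all actives have a fitted effect of over 75% in size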
# [9] = molecular target: Rap guanine nucleotide exchange factor 4 (Homo sapiens) (UniProt Q8WZA2); test: Confirmatory qHTS for agonist of cAMP-regulated guanine nucleotide exchange factor 4 (EPAC2) (AID 1645884);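 also: nucleotide exchange releases bodipy-GDP from Rap1 and this lowers its fluorescence; nearly all actives have a fitted effect of over 65% in size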
# Rap guanine nucleotide exchange factor 4 (Homo sapiens), sequence (Q8WZA2 whole entry, looked up): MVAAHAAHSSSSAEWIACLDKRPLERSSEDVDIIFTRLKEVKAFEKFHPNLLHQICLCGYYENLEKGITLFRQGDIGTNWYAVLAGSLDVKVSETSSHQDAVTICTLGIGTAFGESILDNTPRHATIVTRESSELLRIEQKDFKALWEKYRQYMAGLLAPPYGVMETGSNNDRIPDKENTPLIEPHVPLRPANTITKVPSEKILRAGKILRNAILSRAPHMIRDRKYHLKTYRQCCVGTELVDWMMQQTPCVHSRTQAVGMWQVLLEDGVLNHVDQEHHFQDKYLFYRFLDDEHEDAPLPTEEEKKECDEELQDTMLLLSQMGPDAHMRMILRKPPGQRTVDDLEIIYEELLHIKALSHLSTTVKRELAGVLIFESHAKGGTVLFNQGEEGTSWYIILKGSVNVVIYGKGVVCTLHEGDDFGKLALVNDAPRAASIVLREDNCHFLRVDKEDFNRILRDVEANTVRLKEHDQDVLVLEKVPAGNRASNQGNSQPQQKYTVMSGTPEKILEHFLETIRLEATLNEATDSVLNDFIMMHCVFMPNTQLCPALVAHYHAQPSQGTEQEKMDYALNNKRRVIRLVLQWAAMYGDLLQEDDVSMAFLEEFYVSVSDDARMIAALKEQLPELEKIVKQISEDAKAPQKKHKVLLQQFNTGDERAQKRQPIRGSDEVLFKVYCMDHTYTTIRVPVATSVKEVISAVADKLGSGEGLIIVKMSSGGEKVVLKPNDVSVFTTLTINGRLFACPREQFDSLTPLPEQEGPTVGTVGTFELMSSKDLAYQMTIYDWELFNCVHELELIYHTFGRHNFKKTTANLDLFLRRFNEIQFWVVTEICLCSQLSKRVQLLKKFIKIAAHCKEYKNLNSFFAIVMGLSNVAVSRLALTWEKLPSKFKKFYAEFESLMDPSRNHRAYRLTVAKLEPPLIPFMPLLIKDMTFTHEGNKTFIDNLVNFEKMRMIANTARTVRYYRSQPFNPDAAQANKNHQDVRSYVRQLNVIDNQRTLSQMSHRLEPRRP
# [10] = molecular target: Rap guanine nucleotide exchange factor 4 (Homo sapiens) (UniProt Q8WZA2); test: Confirmatory qHTS for antagonist of cAMP-regulated guanine nucleotide exchange factor 4 (EPAC2) (AID 1645885); also: nearly all actives have a fitted effect of over 25% in size; also: potency is read from the fitted curve at half-maximal effect
# [11] = molecular target: Cytochrome P450 3A4 (Homo sapiens) (UniProt P08684); test: Cytochrome P450 family 3 subfamily A member 4 (CYP3A4) small molecule antagonists: luciferase qHTS assay (AID 1645841; active = well fitted curve in the direction sought with a large enough effect in the repeat runs; an effect the other way counts as inactive or inconclusive; also: nearly all actives have a fitted effect of over 45% in size)
# Cytochrome P450 3A4 (Homo sapiens), sequence (P08684 whole entry, looked up): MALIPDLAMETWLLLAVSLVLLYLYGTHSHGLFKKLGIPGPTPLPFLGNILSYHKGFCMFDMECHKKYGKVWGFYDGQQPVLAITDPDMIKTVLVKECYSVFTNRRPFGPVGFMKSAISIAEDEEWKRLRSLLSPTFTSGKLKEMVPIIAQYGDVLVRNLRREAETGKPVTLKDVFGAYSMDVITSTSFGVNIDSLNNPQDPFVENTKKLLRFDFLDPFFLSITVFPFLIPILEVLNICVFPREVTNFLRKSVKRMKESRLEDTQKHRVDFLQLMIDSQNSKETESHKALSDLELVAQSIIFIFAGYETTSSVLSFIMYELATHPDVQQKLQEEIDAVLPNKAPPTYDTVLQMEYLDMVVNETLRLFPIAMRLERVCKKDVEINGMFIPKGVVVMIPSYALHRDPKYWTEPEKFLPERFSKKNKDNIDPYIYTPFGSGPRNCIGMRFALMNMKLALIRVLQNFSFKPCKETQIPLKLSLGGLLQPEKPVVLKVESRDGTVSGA
# Method in brief: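 P450-Glo CYP3A4 enzyme with proluciferin substrate was preincubated with DMSO-dissolved compounds for 10 min at room temperature. NADPH regeneration solution started a 1 h reaction. Detection reagent stopped it, and luminescence was read after 20 min.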
# [12] = molecular target: Rap guanine nucleotide exchange factor 3 (Homo sapiens) (UniProt O95398); test: Counterscreen qHTS for antagonist of cAMP-regulated guanine nucleotide exchange factor 3 (EPAC1) (AID 1645888)
# Method in brief: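 Measured: fluorescence of BODIPY-GDP bound to Rap1B, which falls as exchange proceeds. Conditions include 50 uM competing GDP, 5 and 30 min reads, and a later cAMP challenge for antagonist detection.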
# [13] = NCATS anti-infectives library activity on HEK293 viability as a counter-qHTS vs the C. elegans viability qHTS (AID 1745854);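 also: HEK293 cells exposed to compounds for 24 hr before the viability read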
# Method in brief: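 Counter-screen for cytotoxicity: HEK293, 24 hr, 37C, compounds up to 41.7 uM final (a dilution series, 1:5). Readout CellTiter-Glo luminescence, 10 min RT. Digitonin control, […] uM final.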
structure (smiles),measurement,setting,value
NS(=O)(=O)c1cc(C(=O)O)cc(N2CCCC2)c1Oc1ccccc1,Potency,[1],inactive
same,Potency,[2],inactive
same,Potency,[3],inactive
same,Potency,[4],inactive
same,Potency,[5],inactive
CCCCCCCC/C=C\CCCCCCCCN,Potency,[1],inactive
same,Potency,[2],inactive
same,Potency,[3],0.55 µM (active)
same,Potency,[4],19.5 µM (active)
same,Potency,[5],inactive
OC1C(O)C(O)C(O)C(O)C1O (stereo not drawn),Potency,[1],inactive
same,Potency,[2],inactive
same,Potency,[3],inactive
same,Potency,[4],inactive
same,Potency,[5],inactive
same,Potency,[6],inactive
CC(=O)OCC(=O)[C@H]1CC[C@H]2[C@@H]3CCC4=CC(=O)CC[C@]4(C)[C@H]3CC[C@]12C,Potency,[1],inactive
same,Potency,[2],inactive
same,Potency,[3],inactive
same,Potency,[4],4.9 µM (active)
same,Potency,[5],inactive
Cc1ncc(CO)c(C=O)c1O,Potency,[1],inactive
same,Potency,[2],inactive
same,Potency,[3],inactive
same,Potency,[4],inactive
same,Potency,[5],inactive
same,Potency,[6],inactive
Nc1ccc(S(=O)(=O)NCc2ccccc2)cc1,Potency,[1],inactive
same,Potency,[2],inactive
same,Potency,[3],inactive
same,Potency,[4],inactive
same,Potency,[5],inactive
CCCCCCCCCCCCCCCCO,Potency,[1],inactive
same,Potency,[2],inactive
same,Potency,[3],inactive
same,Potency,[4],inactive
same,Potency,[5],inactive
same,Potency,[6],inactive
O=C(Nc1cccc(C2=NCCN2)c1)Nc1cccc(C2=NCCN2)c1,Potency,[1],inactive
same,Potency,[2],inactive
same,Potency,[3],inactive
same,Potency,[4],inactive
same,Potency,[5],10.3 µM (active)
CCOC(=O)c1c(N)sc2c1CCN(Cc1ccccc1)C2,Potency,[1],inactive
same,Potency,[2],inactive
same,Potency,[3],0.0098 µM (active)
same,Potency,[4],8.71 µM (active)
same,Potency,[5],16.8 µM (active)
CC[N+](C)(CC)CCOC(=O)C(O)(c1ccccc1)C1CCCCC1 (stereo not drawn),Potency,[1],inactive
same,Potency,[2],inactive
same,Potency,[3],0.776 µM (active)
same,Potency,[4],inactive
same,Potency,[5],inactive
CN(C)CCN1C(=O)c2ccccc2N(C)c2ccccc21,Potency,[1],inactive
same,Potency,[2],inactive
same,Potency,[4],inactive
same,Potency,[5],inactive
COc1ccc(CN(CCN(C)C)c2ncccn2)cc1,Potency,[1],inactive
same,Potency,[2],inactive
same,Potency,[3],0.49 µM (active)
same,Potency,[4],inactive
same,Potency,[5],inactive
same,Potency,[6],inactive
O=C1OC(CN2CCOCC2)CN1/N=C/c1ccc([N+](=O)[O-])o1 (stereo not drawn),Potency,[1],inactive
same,Potency,[2],inactive
same,Potency,[4],inactive
OC[C@H]1O[C@@H]2O[C@H]3[C@H](O)[C@@H](O)[C@@H](O[C@H]4[C@H](O)[C@@H](O)[C@@H](O[C@H]5[C@H](O)[C@@H](O)[C@@H](O[C@H]6[C@H](O)[C@@H](O)[C@@H](O[C@H]7[C@H](O)[C@@H](O)[C@@H](O[C@H]8[C@H](O)[C@@H](O)[C@@H](O[C@H]1[C@H](O)[C@H]2O)O[C@@H]8CO)O[C@@H]7CO)O[C@@H]6CO)O[C@@H]5CO)O[C@@H]4CO)O[C@@H]3CO,Potency,[1],inactive
same,Potency,[2],inactive
same,Potency,[3],inactive
same,Potency,[4],inactive
same,Potency,[5],inactive
same,Potency,[6],inactive
CC(=O)Nc1ccc(OCC(O)CNC(C)C)cc1 (stereo not drawn),Potency,[1],inactive
same,Potency,[2],inactive
same,Potency,[3],inactive
same,Potency,[4],inactive
same,Potency,[5],inactive
same,Potency,[6],inactive
CCCCCCCCCCCCCC(=O)OC(C)C,Potency,[1],inactive
same,Potency,[2],inactive
same,Potency,[3],inactive
same,Potency,[4],inactive
same,Potency,[5],inactive
same,Potency,[6],inactive
COc1ccc(C(=O)c2ccccc2)c(O)c1,Potency,[1],inactive
same,Potency,[2],inactive
same,Potency,[3],inactive
same,Potency,[7],inactive
same,outcome,[8],inactive
same,outcome,[9],inactive
same,Potency,[10],31.2 µM (active)
C[C@@H](O)[C@H]1C(=O)N2C(C(=O)O)=C(S[C@@H]3CN[C@H](CNS(N)(=O)=O)C3)[C@H](C)[C@H]12,Potency,[1],inactive
same,Potency,[2],inactive
same,Potency,[3],inactive
same,Potency,[4],11 µM (active)
same,Potency,[5],inactive
same,Potency,[6],inactive
COc1ccc(C(Cl)=C(c2ccc(OC)cc2)c2ccc(OC)cc2)cc1,Potency,[1],inactive
same,Potency,[2],inactive
same,Potency,[3],inactive
same,Potency,[5],inactive
same,Potency,[7],inactive
same,outcome,[8],inactive
same,outcome,[9],inactive
same,Potency,[10],7.84 µM (active) and 2.31 µM (active)
Cc1cccc(C)c1NC(=O)CN1CCCCCC1,Potency,[1],inactive
same,Potency,[2],inactive
same,Potency,[3],11 µM (active)
same,Potency,[4],inactive
same,Potency,[5],inactive
same,Potency,[6],inactive
CN(Cc1ccc(C(C)(C)C)cc1)Cc1cccc2ccccc12,Potency,[1],inactive
same,Potency,[2],inactive
same,Potency,[3],0.123 µM (active)
same,Potency,[5],inactive
same,Potency,[6],inactive
C=C1c2cccc(O)c2C(O)=C2C(=O)[C@]3(O)C(O)=C(C(N)=O)C(=O)[C@@H](N(C)C)[C@@H]3[C@@H](O)[C@H]12,Potency,[1],inactive
same,Potency,[2],inactive
same,Potency,[11],inactive
same,Potency,[4],inactive
same,Potency,[5],inactive
same,Potency,[7],47.8 µM (active)
same,outcome,[8],inactive
same,outcome,[9],inactive
same,Potency,[10],inactive
same,outcome,[12],inactive
CCC1Nc2cc(Cl)c(S(N)(=O)=O)cc2S(=O)(=O)N1 (stereo not drawn),Potency,[1],inactive
same,Potency,[2],inactive
same,Potency,[3],inactive
same,Potency,[4],inactive
same,Potency,[5],inactive
same,Potency,[6],inactive
C[C@H]1[C@H]2CC[C@H]3[C@@H]4CC=C5C[C@@H](N(C)C)CC[C@]5(C)[C@H]4CC[C@]23CN1C,Potency,[1],inactive
same,Potency,[2],inactive
same,Potency,[3],inactive
same,Potency,[4],inactive
same,"activity change, negative = cytotoxicity",[13],-25.4% [at 8.35 µM]
COc1ccc(/C=N/NC(=O)c2ccncc2)cc1OC,Potency,[1],inactive
same,Potency,[2],inactive
same,Potency,[3],21.9 µM (active)
same,Potency,[4],12.3 µM (active)
same,Potency,[5],inactive
same,Potency,[6],inactive
